Test results as given in ChEMBL document CHEMBL3988442, “University of Dundee, Small-Polar-MMV Screening Library” (2021).
For some assays here: Measured potencies and affinities stand elsewhere.

What was measured:
Set-up in all cases: scale not given: direction of the effect not stated beside the values
[1] = target: Protein translocase subunit SecA (Escherichia coli (strain K12)) (UniProt P10408); assay: Assay to Identify E. coli SecA ATPase Inhibitors; assay type: functional; details: 30 µM
[2] = target: T1, Ubiquitin-activating enzyme e1, putative (Leishmania donovani (strain BPK282A1)) (UniProt E9BSI1); assay: Leishmania donovani Ubiquitin Activating Enzyme (LdE1); assay type: functional; details: 30 µM
T1 sequence (whole entry): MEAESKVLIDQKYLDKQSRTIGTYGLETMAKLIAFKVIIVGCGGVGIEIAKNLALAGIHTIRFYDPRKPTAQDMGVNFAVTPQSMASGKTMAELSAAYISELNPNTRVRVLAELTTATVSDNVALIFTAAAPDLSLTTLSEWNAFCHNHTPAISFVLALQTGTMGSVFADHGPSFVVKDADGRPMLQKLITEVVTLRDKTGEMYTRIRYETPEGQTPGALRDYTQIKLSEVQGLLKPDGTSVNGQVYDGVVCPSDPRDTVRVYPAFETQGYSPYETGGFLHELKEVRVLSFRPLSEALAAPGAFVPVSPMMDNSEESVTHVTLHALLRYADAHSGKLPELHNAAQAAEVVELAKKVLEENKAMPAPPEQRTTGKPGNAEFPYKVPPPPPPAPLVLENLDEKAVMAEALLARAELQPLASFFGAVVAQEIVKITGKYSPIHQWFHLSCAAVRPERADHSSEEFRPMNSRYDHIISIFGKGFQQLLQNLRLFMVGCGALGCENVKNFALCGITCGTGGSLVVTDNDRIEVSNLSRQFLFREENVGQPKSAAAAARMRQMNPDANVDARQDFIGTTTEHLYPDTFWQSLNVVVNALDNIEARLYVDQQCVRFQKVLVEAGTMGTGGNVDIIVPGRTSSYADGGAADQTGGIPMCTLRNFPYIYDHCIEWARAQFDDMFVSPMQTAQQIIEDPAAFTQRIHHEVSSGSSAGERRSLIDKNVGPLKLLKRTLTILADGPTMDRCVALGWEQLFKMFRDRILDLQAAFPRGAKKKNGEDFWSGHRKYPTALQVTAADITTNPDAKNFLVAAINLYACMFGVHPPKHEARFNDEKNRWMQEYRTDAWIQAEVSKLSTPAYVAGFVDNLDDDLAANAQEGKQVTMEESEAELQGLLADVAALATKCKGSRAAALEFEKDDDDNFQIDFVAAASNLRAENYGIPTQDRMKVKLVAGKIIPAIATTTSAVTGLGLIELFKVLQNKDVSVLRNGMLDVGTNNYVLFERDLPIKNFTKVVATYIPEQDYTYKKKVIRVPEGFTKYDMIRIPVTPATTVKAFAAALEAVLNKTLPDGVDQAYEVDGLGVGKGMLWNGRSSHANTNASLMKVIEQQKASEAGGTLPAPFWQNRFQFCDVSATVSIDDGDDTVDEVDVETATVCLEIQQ

[3] = target: AMP-activated protein kinase, AMPK (Homo sapiens) (UniProt P54646+O43741+P54619+Q9UGJ0+Q9Y478+Q13131+Q9UGI9); assay: AMP-dependent Kinase enzyme assay. An in vitro enzyme assay that detects ADP turnover that is directly proportional to AMPK activity. This uses naive AMPK that is activated during the assay with MK-8722; assay type: functional; details: 30 µM
[4] = target: Sialic acid-binding Ig-like lectin 9 (Homo sapiens) (UniProt Q9Y336); assay: Hs-Siglec9 ALPHAscreen SOP 20170721; details: 10 µM
Trypanosoma cruzi = assay: Trypanosoma cruzi phosphomannomutase and mannose-1-phosphate guanylyltransferase assay; assay type: functional; details: 10 µM
[5] = target: T2, Arginase-2, mitochondrial (Homo sapiens) (UniProt P78540); assay: in vitro enzyme assay to detect the production of urea directly proportional to the activity of Arginase II; assay type: functional; details: 33.3 µM; note: in the data most compounds retested in dose-response had high values
T2 sequence (whole entry): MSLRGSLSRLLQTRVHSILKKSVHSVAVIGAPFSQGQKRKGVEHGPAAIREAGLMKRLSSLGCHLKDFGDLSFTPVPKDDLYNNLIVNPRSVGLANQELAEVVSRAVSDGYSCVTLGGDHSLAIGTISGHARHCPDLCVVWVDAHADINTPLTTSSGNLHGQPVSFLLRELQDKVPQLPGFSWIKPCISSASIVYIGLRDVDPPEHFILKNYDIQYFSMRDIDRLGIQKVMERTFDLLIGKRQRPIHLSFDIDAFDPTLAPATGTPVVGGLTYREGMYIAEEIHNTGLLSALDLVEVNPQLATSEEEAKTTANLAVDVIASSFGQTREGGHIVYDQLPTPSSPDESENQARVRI

[6] = target: T3, Proteasome subunit beta (Trypanosoma cruzi) (UniProt O96673); assay: Trypanosoma cruzi proteasome chymotrypsin-like activity (TcProtChymo) assay.; note: in the data most compounds retested in dose-response had high values; assay type: functional; details: 9.37 µM
T3 sequence (whole entry): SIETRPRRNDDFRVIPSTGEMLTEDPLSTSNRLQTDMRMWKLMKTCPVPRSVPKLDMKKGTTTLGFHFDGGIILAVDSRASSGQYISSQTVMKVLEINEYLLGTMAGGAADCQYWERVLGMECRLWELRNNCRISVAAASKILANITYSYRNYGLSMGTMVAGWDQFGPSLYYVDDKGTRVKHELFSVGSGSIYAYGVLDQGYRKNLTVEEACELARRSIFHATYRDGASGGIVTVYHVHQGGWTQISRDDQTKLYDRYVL

Homo sapiens = species: Homo sapiens; assay: To identify inhibition of the IFN signalling (Jak-Stat) pathway via expression of an eGFP reporter gene under the control of an IFN-stimulated response element (ISRE) containing MxA promoter.; assay type: functional; details: 30 µM
[7] = target: T4, Tyrosyl-tRNA synthetase, putative (Trypanosoma cruzi (strain CL Brener)) (UniProt Q4DSP6); assay: Trypanosoma cruzi tyrosyl tRNA synthetase (TcYRS) _High Tyrosine SOP; assay type: functional; details: 30 µM; note: in the data most compounds retested in dose-response had high values
T4 sequence (whole entry): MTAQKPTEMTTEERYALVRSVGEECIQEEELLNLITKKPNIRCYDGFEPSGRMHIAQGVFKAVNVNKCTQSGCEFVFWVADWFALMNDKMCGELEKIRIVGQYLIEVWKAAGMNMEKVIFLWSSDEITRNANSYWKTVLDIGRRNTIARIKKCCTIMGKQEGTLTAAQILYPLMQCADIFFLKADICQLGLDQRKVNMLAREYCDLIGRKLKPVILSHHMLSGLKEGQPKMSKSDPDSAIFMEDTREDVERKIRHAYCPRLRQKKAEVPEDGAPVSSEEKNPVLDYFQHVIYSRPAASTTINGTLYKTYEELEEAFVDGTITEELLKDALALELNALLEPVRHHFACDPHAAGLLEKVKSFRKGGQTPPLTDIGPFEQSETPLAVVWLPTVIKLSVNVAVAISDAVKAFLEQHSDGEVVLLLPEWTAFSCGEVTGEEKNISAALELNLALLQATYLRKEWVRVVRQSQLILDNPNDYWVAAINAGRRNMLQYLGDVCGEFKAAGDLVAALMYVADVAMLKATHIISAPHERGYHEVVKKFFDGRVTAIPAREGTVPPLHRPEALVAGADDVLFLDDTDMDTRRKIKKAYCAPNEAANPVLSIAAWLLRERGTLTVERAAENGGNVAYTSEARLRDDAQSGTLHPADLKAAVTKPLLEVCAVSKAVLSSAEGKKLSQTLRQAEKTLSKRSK

[8] = target: T4, Tyrosyl-tRNA synthetase, putative (Trypanosoma cruzi (strain CL Brener)); assay: Trypanosoma cruzi tyrosyl tRNA synthetase (TcYRS) SOP; assay type: functional; details: 30 µM
[9] = target: Chromo domain-containing protein 1 (Saccharomyces cerevisiae (strain ATCC 204508 / S288c) (Baker's yeast)) (UniProt P32657); assay: ScCHD-1 Enzyme Inhibition Assay; assay type: functional; details: 30 µM; note: in the data most compounds retested in dose-response had high values
Sequence of Chromo domain-containing protein 1 (Saccharomyces cerevisiae (strain ATCC 204508 / S288c) (Baker's yeast)) (P32657 whole entry, the tested form may be a part): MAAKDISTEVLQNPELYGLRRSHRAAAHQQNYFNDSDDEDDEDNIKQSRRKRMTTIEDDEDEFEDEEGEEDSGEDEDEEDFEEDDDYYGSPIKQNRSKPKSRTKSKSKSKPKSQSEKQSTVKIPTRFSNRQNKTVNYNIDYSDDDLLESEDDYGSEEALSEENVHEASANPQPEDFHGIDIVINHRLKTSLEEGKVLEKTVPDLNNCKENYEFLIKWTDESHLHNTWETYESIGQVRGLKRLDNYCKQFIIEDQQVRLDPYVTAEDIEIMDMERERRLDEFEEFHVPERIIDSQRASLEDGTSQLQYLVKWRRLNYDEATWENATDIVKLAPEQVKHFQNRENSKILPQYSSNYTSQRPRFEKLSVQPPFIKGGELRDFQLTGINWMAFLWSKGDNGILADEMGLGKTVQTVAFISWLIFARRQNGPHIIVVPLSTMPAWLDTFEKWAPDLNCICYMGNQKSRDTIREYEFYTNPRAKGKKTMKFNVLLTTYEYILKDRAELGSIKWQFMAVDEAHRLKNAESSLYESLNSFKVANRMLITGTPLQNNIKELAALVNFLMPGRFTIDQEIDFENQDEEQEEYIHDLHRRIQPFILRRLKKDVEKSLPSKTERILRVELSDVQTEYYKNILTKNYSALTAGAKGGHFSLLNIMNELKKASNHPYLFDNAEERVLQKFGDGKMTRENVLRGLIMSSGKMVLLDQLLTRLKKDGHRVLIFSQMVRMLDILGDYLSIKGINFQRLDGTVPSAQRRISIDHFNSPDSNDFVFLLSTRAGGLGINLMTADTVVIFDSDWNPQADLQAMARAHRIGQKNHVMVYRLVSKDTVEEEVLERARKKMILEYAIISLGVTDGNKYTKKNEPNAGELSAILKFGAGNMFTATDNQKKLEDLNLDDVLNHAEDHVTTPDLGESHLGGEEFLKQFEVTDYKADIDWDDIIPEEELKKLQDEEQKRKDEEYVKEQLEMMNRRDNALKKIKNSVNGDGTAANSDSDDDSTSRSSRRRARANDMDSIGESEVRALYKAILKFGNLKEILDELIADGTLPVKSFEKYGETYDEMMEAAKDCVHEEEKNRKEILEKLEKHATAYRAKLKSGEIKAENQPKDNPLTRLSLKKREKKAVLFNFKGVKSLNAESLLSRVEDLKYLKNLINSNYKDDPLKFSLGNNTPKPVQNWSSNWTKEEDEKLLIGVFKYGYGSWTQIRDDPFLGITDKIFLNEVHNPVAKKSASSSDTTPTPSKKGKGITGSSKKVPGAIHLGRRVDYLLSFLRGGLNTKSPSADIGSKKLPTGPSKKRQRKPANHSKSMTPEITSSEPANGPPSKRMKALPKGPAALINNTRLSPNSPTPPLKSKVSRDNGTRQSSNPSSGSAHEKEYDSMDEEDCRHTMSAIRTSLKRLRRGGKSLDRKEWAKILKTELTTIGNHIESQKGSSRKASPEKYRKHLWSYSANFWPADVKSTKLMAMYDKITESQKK

Sequence of Sialic acid-binding Ig-like lectin 9 (Homo sapiens) (Q9Y336 whole entry): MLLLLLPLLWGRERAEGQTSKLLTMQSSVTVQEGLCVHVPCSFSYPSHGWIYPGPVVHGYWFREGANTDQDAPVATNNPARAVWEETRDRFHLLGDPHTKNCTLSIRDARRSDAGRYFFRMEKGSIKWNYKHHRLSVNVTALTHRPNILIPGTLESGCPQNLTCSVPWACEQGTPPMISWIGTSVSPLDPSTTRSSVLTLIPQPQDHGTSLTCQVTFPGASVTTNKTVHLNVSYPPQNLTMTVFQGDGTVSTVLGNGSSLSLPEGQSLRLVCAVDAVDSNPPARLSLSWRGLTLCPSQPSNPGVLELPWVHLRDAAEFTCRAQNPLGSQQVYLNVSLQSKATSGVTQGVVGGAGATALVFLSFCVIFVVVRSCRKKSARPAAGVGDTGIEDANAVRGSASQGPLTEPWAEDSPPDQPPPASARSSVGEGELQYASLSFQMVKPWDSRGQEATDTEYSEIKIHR
Sequence of Protein translocase subunit SecA (Escherichia coli (strain K12)) (P10408 whole entry): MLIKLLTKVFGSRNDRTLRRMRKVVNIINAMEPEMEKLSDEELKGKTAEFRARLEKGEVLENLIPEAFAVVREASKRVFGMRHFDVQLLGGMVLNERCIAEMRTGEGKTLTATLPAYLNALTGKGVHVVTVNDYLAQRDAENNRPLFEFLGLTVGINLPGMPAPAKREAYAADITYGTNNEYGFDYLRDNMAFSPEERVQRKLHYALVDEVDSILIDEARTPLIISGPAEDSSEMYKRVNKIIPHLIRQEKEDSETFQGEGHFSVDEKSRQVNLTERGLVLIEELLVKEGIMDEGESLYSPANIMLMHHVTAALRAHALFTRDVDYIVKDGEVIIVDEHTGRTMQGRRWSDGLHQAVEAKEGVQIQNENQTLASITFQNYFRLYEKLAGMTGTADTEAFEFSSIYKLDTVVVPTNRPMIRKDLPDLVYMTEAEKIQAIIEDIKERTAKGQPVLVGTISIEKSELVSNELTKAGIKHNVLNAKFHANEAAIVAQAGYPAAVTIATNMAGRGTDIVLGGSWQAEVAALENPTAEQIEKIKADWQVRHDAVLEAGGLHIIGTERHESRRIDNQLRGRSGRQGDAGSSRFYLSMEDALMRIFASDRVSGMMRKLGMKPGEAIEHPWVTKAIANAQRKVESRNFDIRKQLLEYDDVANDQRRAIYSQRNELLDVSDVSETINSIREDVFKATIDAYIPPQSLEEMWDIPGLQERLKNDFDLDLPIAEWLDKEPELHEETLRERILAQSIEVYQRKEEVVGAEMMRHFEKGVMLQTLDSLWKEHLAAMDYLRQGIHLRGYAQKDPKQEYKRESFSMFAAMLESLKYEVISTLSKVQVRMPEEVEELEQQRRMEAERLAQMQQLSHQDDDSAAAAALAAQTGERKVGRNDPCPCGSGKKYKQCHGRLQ

Structure (SMILES) | Percent Effect [1] | Percent Effect [2] | Percent Effect [3] | Percent Effect [4] | Percent Effect (Trypanosoma cruzi) | Percent Effect [5] | Percent Effect [6] | Percent Effect (Homo sapiens) | Percent Effect [7] | Percent Effect [8] | Percent Effect [9]
Cc1cnccc1N1CCCN(C(=O)CCCS(N)(=O)=O)CC1 | -2.12% | 5.48% | 6.21% | 1.68% | 1.37% | 15.4% | 8.87% | -6.07% | 2.15% | 12.5% | 0.551%
Cc1nc(C)c(C(=O)N2CCCC2c2nnc3n2CCCCC3)s1 (stereo unspecified) | -2.68% | 13.5% | -4.05% | 1.58% | 0.586% | 5.42% | 14.3% | 3.62% | 11.9% | 11% | -0.436%
O=C(c1cnc(COc2ccccc2)nc1O)N1CCOCC1 | -3.01% | 4.17% | -4.14% | -9.54% | -1.07% | -0.442% | 8.77% | 16.1% | 2.1% | 2.56% | -1.09%
Cc1ccc2c(n1)N(C)CCN(C(=O)C1CC1)C2 | 1.38% | 8% | 0.651% | 2.31% | -8.69% | -54.3% | 7.69% | 12.1% | 2.08% | 17.5% | -6.8%
Cc1nc(C)n(CC2CCCN(Cc3ccc(C(N)=O)cc3)C2)n1 (stereo unspecified) | -2.97% | 5.2% | 2.61% | -0.0393% | -0.294% | -3.58% | 5.58% | 5.79% | 4.76% | 11.8% | -14.8%
Cc1ccc2c(c1)CN(C(=O)c1ccccc1F)C(CN(C)C)CO2 (stereo unspecified) | -0.708% | 12.2% | 14.3% | -7.4% | -5.73% | -4.41% | 11.7% | 0.0165% | 1.07% | 3.9% | -10%
COCCCNC(=O)CN(C)C(=O)c1cc(C)ccc1O | -3.14% | 16.2% | -6.15% | -4.94% | -5.48% | -0.924% | 7% | -3.62% | 3.96% | 15.8% | -7.89%
CCOc1ccnc(N2CCN(C(=O)c3cn[nH]c3CC)CC2)n1 | -3.25% | 15.2% | -3.34% | 7.76% | 0.472% | -0.38% | -1.23% | 18.9% | 7.39% | 24.1% | -4.33%
CN(C)C(=O)N1Cc2nnn(C)c2C(COCC2CC2)C1 (stereo unspecified) | 1.21% | -21.9% | -4.36% | 0.0741% | 4.96% | 2% | 6.76% | -7.39% | 2.08% | 6.17% | -1.7%
COc1ccc(-c2cnc(CN3CCn4c(C)nnc4C3)o2)cc1 | -8.18% | 5.26% | -2.37% | 6.41% | 10.9% | -3.06% | 7.18% | 11.6% | 6.37% | 19.5% | -14.7%
CC(C)Nc1ccc2nc(C3CCN(C(C)C)CC3)nn2c1 | -0.345% | 8.11% | -95.9% | -2.89% | 3.91% | 26.2% | 8.54% | 7.24% | 10.9% | 8.54% | -1.81%
COc1nc(C)cc(C)c1CNC(=O)N(C)Cc1cnn(C)c1 | -2.85% | 10.8% | -7.89% | 7.05% | 2.32% | -2.4% | 6.28% | 4.87% | 3.96% | 15.8% | -6.86%
Cc1noc(C)c1CN1CCN(Cc2ccncc2)c2ncccc2C1 | -3.04% | 8% | 4.68% | 2.81% | -6.5% | -1.17% | 2.56% | 16.7% | 7.45% | 8.97% | -0.129%
O=C(CSC1=NS(=O)(=O)c2cc(F)ccc2N1)Nc1cccc(Cl)c1 | -1.88% | -39% | 1.02% | -0.207% | 2.86% | -0.645% | 21.1% | 26.7% | -10.6% | -8.97% | -11.3%
Cc1cnn(CC2CCCN2C(=O)c2cccc(CC#N)c2)c1 (stereo unspecified) | -3.75% | 2.53% | 0.139% | -0.305% | 8.03% | 0% | -0.0819% | -5.56% | 0.493% | 1.27% | -2.19%
O=C(c1ccc(-n2cccn2)nc1)N1CCC(Nc2cccnn2)CC1 | -8.1% | 10.4% | 4.61% | 12.7% | 1.47% | 0.632% | 12.8% | 5.75% | 6.67% | 9.41% | -8.74%
